Screening results as filed in PubChem.
Sfp PPTase inh – Sfp phosphopantetheinyl transferase inhibition. Q9F4F7. Potency, µM, without a hit: largest response in the series, negative = inhibition, actives largely listed as inhibitors. 310,000 compounds, 3.5% hits. Biochemical Sfp PPTase activity, qHTS. AID 1490;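 also: the enzyme is Sfp with the accession as filed and its product quenches rhodamine fluorescence; 0% = enzyme reaction without inhibitor and -100% = no enzyme wells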
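With Hepes-Na pH 7.6 buffer containing 10 mM MgCl2, Sfp (15 nM) modified BHQ-2-YbbR (12.5 uM) using rhodamine-CoA (5 uM). Two reads 30 minutes apart at 525/598 nm yielded each well's rate.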
PLK1 PBD block – inhibitors of human PLK1 polo-box domain binding; AID 720504; P53350; Plk1 PBD binding of FITC phosphopeptide, fluorescence polarization; Potency, µM, for the others: max response, negative = inhibition, hits mostly inhibitors; 360,000 compounds, 2.8% hits; also: series mostly up to about 57 µM; nearly all actives have a fitted effect of over 65% in size
ALDH1A1 block – blocks purified human ALDH1A1 activity; P00352; Purified ALDH1A1, NADH fluorescence, propionaldehyde substrate; Potency, µM (titrated, usually from 75.3 µM), for inactives: at the highest dose activity, negative = inhibition, usual class: inhibitors; 220,000 compounds, 7.3% hits; active = well fitted inhibition curve with a large enough effect, not every such curve was filed as active; inconclusive = small, poorly fitted or top-dose-only effect, or another doubt; inactive = no such curve, though single readings can be large or run the other way;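 also: plate controls were no enzyme wells and a reference inhibitor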
Target sequence (P00352 whole entry, looked up): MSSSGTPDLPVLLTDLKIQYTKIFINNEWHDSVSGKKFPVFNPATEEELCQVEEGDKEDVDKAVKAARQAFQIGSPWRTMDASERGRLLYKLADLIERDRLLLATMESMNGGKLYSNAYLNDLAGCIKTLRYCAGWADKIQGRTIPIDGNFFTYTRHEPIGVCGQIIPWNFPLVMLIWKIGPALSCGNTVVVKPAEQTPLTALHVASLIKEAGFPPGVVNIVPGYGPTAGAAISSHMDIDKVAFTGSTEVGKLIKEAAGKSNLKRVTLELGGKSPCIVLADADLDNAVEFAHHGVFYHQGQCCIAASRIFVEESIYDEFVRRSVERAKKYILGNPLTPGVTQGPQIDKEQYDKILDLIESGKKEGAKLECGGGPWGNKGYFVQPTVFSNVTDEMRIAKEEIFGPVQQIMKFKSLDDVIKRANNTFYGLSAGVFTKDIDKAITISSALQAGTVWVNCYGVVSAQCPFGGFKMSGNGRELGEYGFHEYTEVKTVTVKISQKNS
VP16 counter – inhibits Gal4-VP16 luciferase reporter, ROR gamma counter-screen; AID 2546; Potency, µM (doses to about 53.6 µM), inactives show top-dose activity, negative = inhibition, most hits filed as inhibitors; 310,000 compounds, 3.5% hits; Drosophila S2 Gal4-VP16 UAS-luciferase, luminescence, 20 h;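 also: Gal4-VP16 expression switched on by copper sulfate through the metallothionein promoter; nearly all actives have a fitted effect of over 50% in size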
RORgamma inh – inhibitors of mouse ROR gamma transcriptional activity; Potency, µM (highest dose often 53.6 µM), inactives show at the highest dose activity change, negative = inhibition, actives largely listed as inhibitors; Drosophila S2 Gal4-RORgamma UAS-luciferase reporter, 20 h; P51450; 310,000 compounds, 5.4% hits; also: nearly all actives have a fitted effect of over 60% in size
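Stable Schneider cell line, Gal4 DNA-binding domain fused to ROR gamma, UAS-luciferase. Cmpd 1 hr RT → CuSO4 700 uM final → 20 hr RT → luciferase reagent 10 min → luminescence.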
* = called active by the depositor; u = inconclusive; x = not tested or not shown; [ ] = dose if it differs, or a comment. Compounds with a hit are over-represented: about 12% of the library has one in this group of screens. Unless noted, calls follow the shape of the dose curve; as a rule, active = well fitted curve in the direction sought with a large enough effect; inconclusive = small, poorly fitted or top-dose-only effect, or another doubt; inactive = no such curve, though single readings can be large; an effect the other way counts as inactive or inconclusive. Unless noted, % is scaled to controls: 0 for no effect and ±100 for the full control effect; potency is read from the fitted curve at half-maximal effect.

SMILES	Sfp PPTase inh	PLK1 PBD block	ALDH1A1 block	VP16 counter	RORgamma inh
Cc1ccc(NC(=O)CSc2nnc(-c3ccccc3Br)o2)cc1C	-6%	-16%	u	-7%	-25%
Cc1cc(C)n(CC(=O)N2c3ccccc3Sc3ccccc32)n1	-15%	-17%	u	-30%	7.1µM*
N#Cc1ccc(CSc2nc(N)cc(N)n2)cc1	15%	-2%	x	-5%	25%
CCn1c(SCC(=O)NC(=O)NCc2ccco2)nc2sc(C)c(C)c2c1=O	25µM*	-9%	8.9µM*	u	-16%
CSCC[C@H]1COC[C@@H](Cc2ccccc2)N1c1ccccc1	x	-2%	x	x	x
Clc1ccc(-c2csc3ncnc(Cl)c23)cc1	9%	-8%	-4%	-29%	11µM*
C/C(=C\C(=O)c1ccc(Cl)cc1)Nc1ccc(N2CCOCC2)cc1	0%	-2%	8%	10%	17%
CO/N=C\Cc1oc(=O)c(NC(=O)c2ccccc2)cc1C(=O)OC	-10%	u	22µM*	-6%	10%
O=C(CN1C(=O)C2C3C=CC(C4CC34)C2C1=O)Nc1cccc2ncccc12 (stereo not given)	15%	30µM*	-1%	3%	18%
Cc1cccc(C)c1-n1nnnc1C1c2ccccc2C(=O)N1C1CC1 (stereo not given)	x	-4%	x	x	x
N#CC(C#N)=Cc1cc2ccccc2nc1N1CCOCC1	-9%	-1%	11µM*	u	16%
O=C(NCC(c1ccco1)N1CCCCC1)c1ccc(S(=O)(=O)Nc2ccccc2)cc1 (stereo not given)	x	3%	x	x	x
CC(=O)NNc1ncnc2c1cnn2-c1ccccc1	17%	-5%	-1%	-14%	-33%
CCOCCCNC(=O)c1ccc(Cn2c(=S)[nH]c3c([nH]c4ccc(OC)cc43)c2=O)cc1	12%	-15%	u	2%	-10%
COc1cc(C2NC(=O)NC(O)(C(F)(F)F)C2C(=O)c2cccs2)ccc1O (stereo not given)	9%	-9%	22µM*	7%	33%
Cc1cc(C)cc(Nc2ncc3c(n2)CCCC3=O)c1	8%	-3%	6%	11µM*	11µM*
COc1ccc(-c2csc3ncnc(N4CCN(C(=O)c5ccco5)CC4)c23)cc1	x	-15%	x	x	x
O=C(CSc1nnc(-c2cccs2)n1CC1CCCO1)c1cc2ccccc2o1 (stereo not given)	5%	-18%	28µM*	17%	34%
CCOc1ccc(N2C(=O)CN(O)C=C3N=c4ccccc4=C32)cc1	4.5µM*	x	10µM*	-7%	0%
Cc1ccc(S(=O)(=O)N(C)CC(=O)N2CCN(C(=O)c3ccco3)CC2)cc1	-13%	3%	u	0%	2%
CCOc1ccc(C(C)=O)cc1CC(C(N)=O)C(N)=O	14%	1%	-12%	-1%	1%
CCCCCCC1=Cc2cc(OC)c(OC)cc2C(CC(=O)/C=C/OC)O1 (stereo not given)	-3%	x	-2%[13.5 µM]	4%[10 µM]	4%[10 µM]
Cc1cc(C(=O)Nc2nc3c(C)cccc3s2)c(C)o1	11%	-5%	-8%	u	u
OC(c1ccc(F)c(F)c1)c1nc(-c2cc(F)cc(F)c2)cs1 (stereo not given)	x	7%	x	x	x
COc1ccc(S(=O)(=O)NCCSCc2ccccc2C)cc1Br	-20%	-20%	25µM*	-2%	0%
SMILES	Sfp PPTase inh	PLK1 PBD block	ALDH1A1 block	VP16 counter	RORgamma inh
COc1c(Br)cc(Br)cc1/C=N/n1c(C)nnc1C	9%	27µM*	9%	3%	-28%
Cc1cc(=O)oc2cc(O[C@@H]3O[C@H](C(=O)O)[C@@H](O)[C@H](O)[C@H]3O)ccc12	12%	x	u	-1%	14%
COc1ccccc1-c1cc(NCc2cnc(C)cn2)ncn1	50µM*	x	u	-7%	0%
CCc1cc(C(=O)NNC(=S)NCC2CCCO2)cs1 (stereo not given)	12%	-6%	5%	-5%	16µM*
CCN1CCN(C(=S)c2ccc(SC)cc2)CC1	28µM*	19µM*	u	-4%	0%
O=C(CCCCCN1C(=O)[C@@H]2Cc3ccccc3CN2C1=O)Nc1cccc(F)c1	5%	-13%	x	u	1%
C=CCn1c(-c2ccc(F)cc2)n[nH]c1=S	-20%	-13%	2%	u	7.9µM*
COC(=O)c1ccc(NC(=O)c2c(Br)cnn2C)cc1	35µM*	24µM*	x	7%	15%
CC1=C(C(=O)Nc2ccccn2)C(c2ccc(Cl)cc2)NC(=S)N1 (stereo not given)	11%	-8%	3.5µM*	-4%	-22%
NC(=S)N=Nc1c(O)n(CCCl)c2ccc(Br)cc12	9%	-4%	7%	3.5µM*	0.79µM*
COc1ccc(N2CCN(C(=O)CSc3nnc4n3C(C)(C)Cc3ccccc3-4)CC2)cc1	-11%	-3%	22µM*	x	27%[0.365 µM]
COc1cc(NC(=S)Nc2ccccn2)cc(OC)c1	-15%	-1%	-2%	5.6µM*	2.5µM*
COc1cc(/C=C2\SC(=S)N(NS(=O)(=O)c3ccc(C)cc3)C2=O)ccc1O	-11%	14%	25µM*	3%	-20%
O=c1c2cc(Br)ccc2nc(-c2ccccc2)n1O	5%	-7%	x	u	u
COCCN1Cc2cc3cc(C)ccc3nc2SC1=Nc1ccc(OC)cc1	20µM*	-1%	-15%	11%	3%
CCOC(=O)C1CCCN(C(=O)c2ccc3c(c2)C(C)(C)CCC3(C)C)CC1 (stereo not given)	x	2%	x	x	x
CC(=O)Nc1ccc(SCCN2CCN(C)CCC2=O)cc1	-3%	x	x	2%	2%
O=C(OCc1nc2ccccc2s1)[C@@H]1CCCN1S(=O)(=O)c1ccccc1F	7%	x	7.9µM*	-5%	10%
C=C(Br)Cn1c(CC)nc2ccccc21	9%	-2%	1%	0%	-35%
N#Cc1c(SCC(=O)O)nc(N2CCCCC2)c2c1CCCC2	11%	-21%	-4%	12%	u
COc1ccc(/C=C2\N=C(SC)SC2=O)cc1OC	5%	3%	2%	-18%	-15%
Cc1cc(C(F)F)n2nc(C(=O)Nc3sc4c(c3C(N)=O)CCC4)nc2n1	-6%	-28%	16µM*	-1%	-2%
CCCOc1ccc(/C=c2\sc3nc(-c4ccco4)nn3c2=O)cc1OCC	-19%	0%	-5%	-5%	13%
COC(=O)c1ccc(N2C(=O)CC(N(C)Cc3ccccc3)C2=O)cc1 (stereo not given)	u	-7%	8.9µM*	4%	-3%
Cc1nn(-c2ccccc2)c(N2CCCC2)c1/C=N/NC(=O)c1cc2ccccc2cc1O	4%	14%	5%	3.5µM*	3.5µM*
CCSc1nc(O)cc(=O)[nH]1	19%	0%	x	4%	-28%
Cc1cc2cc(CN(Cc3nnnn3C3CCCCC3)CC3CCCO3)c(=O)[nH]c2cc1C (stereo not given)	50µM*	-7%	u	1%	7%
